Data as given in PubChem BioAssay (NCI).
This is part of a sample that, as a whole, favours compounds with a hit. Of some 83,000 tested, about 20% had one in any assay.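 48-hour exposure, single concentration, 96-well plates; percent growth endpoint where 0 means no net growth. Active: below 10.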 The source made the active and inactive calls.

Experiments:
Test in all cases: NCI-60 one-dose screen, 48 h (100 = growth as untreated, 0 = no growth, -100 = all killed)
Conditions in all cases: 10 µM
NCI-H23 lung = test system: NCI-H23 lung
NCI-H226 lung = test system: NCI-H226 lung
NCI-H322M lung = test system: NCI-H322M lung
HOP-62 NSCLC = test system: HOP-62 NSCLC
NCI-H460 lung = test system: NCI-H460 lung
NCI-H522 lung = test system: NCI-H522 lung
A549/ATCC NSCLC = test system: A549/ATCC NSCLC
786-0 renal = test system: 786-0 renal
COLO 205 colon = test system: COLO 205 colon
DU-145 prostate = test system: DU-145 prostate
K-562 leukemia = test system: K-562 leukemia
MDA-MB-231 breast = test system: MDA-MB-231 breast
RXF 393 renal = test system: RXF 393 renal
SF-268 CNS = test system: SF-268 CNS
SF-295 CNS = test system: SF-295 CNS
SF-539 CNS = test system: SF-539 CNS
UACC-257 melanoma = test system: UACC-257 melanoma
M14 melanoma = test system: M14 melanoma
HCT-15 colon = test system: HCT-15 colon

Measured: growth

O=c1cc(-c2ccccc2)[nH]n1-c1nc2ccccc2[nH]1
inactive: NCI-H23 lung 56.1% | NCI-H226 lung 67.7% | NCI-H322M lung 49.9% | HOP-62 NSCLC 48% | NCI-H460 lung 20.7% | NCI-H522 lung 21.6% | A549/ATCC NSCLC 30.7% | 786-0 renal 50.1% | COLO 205 colon 106% | DU-145 prostate 61.1% | K-562 leukemia 10.1% | MDA-MB-231 breast 73% | RXF 393 renal 52.2% | SF-268 CNS 60.2% | SF-295 CNS 21.6% | SF-539 CNS 47.6% | UACC-257 melanoma 75.6% | M14 melanoma 41.8% | HCT-15 colon 30.7%

COc1ccc2c(c1)N(CCO)C1=C(C(=O)OC1)C2c1ccccc1 (stereo unspecified)
inactive: NCI-H23 lung 35.1% | NCI-H226 lung 36.3% | NCI-H322M lung 41.7% | HOP-62 NSCLC 24% | A549/ATCC NSCLC 46.6% | 786-0 renal 37.9% | DU-145 prostate 16.4% | K-562 leukemia 16.3% | MDA-MB-231 breast 63.4% | SF-268 CNS 51.2% | UACC-257 melanoma 55% | HCT-15 colon 22.4%
active: NCI-H460 lung 9.29% | NCI-H522 lung -24.9% | COLO 205 colon 8.42% | RXF 393 renal 2.16% | SF-295 CNS -11.6% | SF-539 CNS 2.74% | M14 melanoma 7.89%

COc1ccc2c(c1)C(=O)c1c-2c(OCCN2CCCCC2)nc2ccc(OC)cc12
inactive: NCI-H23 lung 12.6% | NCI-H226 lung 23.9% | HOP-62 NSCLC 24.4% | NCI-H522 lung 25.1% | A549/ATCC NSCLC 11.6% | 786-0 renal 18% | COLO 205 colon 28% | DU-145 prostate 11.3% | K-562 leukemia 11.2% | MDA-MB-231 breast 66.5% | RXF 393 renal 47.3% | SF-268 CNS 28.1% | SF-539 CNS 20.9% | UACC-257 melanoma 32.3% | M14 melanoma 22.9% | HCT-15 colon 26.2%
active: NCI-H322M lung 5.72% | NCI-H460 lung -50.7% | SF-295 CNS 2.81%

CCN(CC)CCOc1nc2ccccc2c2c1-c1ccc(OC)cc1C2=O
active: NCI-H23 lung -29% | NCI-H322M lung -29.3% | HOP-62 NSCLC -4.04% | NCI-H460 lung -34.4% | NCI-H522 lung -56.4% | A549/ATCC NSCLC -28.5% | 786-0 renal 0.417% | COLO 205 colon -57.1% | DU-145 prostate -8.05% | K-562 leukemia -17.8% | RXF 393 renal 3.35% | SF-268 CNS -6.65% | SF-295 CNS -7.99% | UACC-257 melanoma -18.8% | M14 melanoma -53.3% | HCT-15 colon 2.9%
inactive: NCI-H226 lung 14% | MDA-MB-231 breast 10.7% | SF-539 CNS 29.2%

COc1ccc2c(c1)sc1nc(-c3ccccc3)c(-c3cccnc3)n12
inactive: NCI-H23 lung 88.4% | NCI-H226 lung 103% | NCI-H322M lung 113% | HOP-62 NSCLC 125% | NCI-H460 lung 102% | A549/ATCC NSCLC 94.1% | 786-0 renal 96.9% | COLO 205 colon 128% | DU-145 prostate 107% | K-562 leukemia 82% | MDA-MB-231 breast 107% | RXF 393 renal 103% | SF-268 CNS 111% | SF-295 CNS 97% | SF-539 CNS 102% | UACC-257 melanoma 100% | M14 melanoma 97.7% | HCT-15 colon 84.6%
active: NCI-H522 lung -22.7%

C[N+](C)(C)c1ncnc2nc[nH]c12
inactive: NCI-H23 lung 93.8% | NCI-H226 lung 99.1% | NCI-H322M lung 67% | HOP-62 NSCLC 98% | NCI-H460 lung 104% | NCI-H522 lung 97.1% | A549/ATCC NSCLC 108% | 786-0 renal 89.8% | COLO 205 colon 104% | DU-145 prostate 116% | K-562 leukemia 73.3% | MDA-MB-231 breast 111% | SF-268 CNS 102% | SF-295 CNS 87.8% | SF-539 CNS 97.6% | UACC-257 melanoma 91.5% | M14 melanoma 93.8% | HCT-15 colon 94.2%

O=C(NC(Cc1ccc(O)cc1)C(=O)N=Nc1c(O)[nH]c2ccccc12)c1ccccc1 (stereo unspecified)
inactive: NCI-H23 lung 95% | NCI-H226 lung 100% | NCI-H322M lung 102% | HOP-62 NSCLC 93.3% | NCI-H460 lung 107% | NCI-H522 lung 97.1% | A549/ATCC NSCLC 99.5% | 786-0 renal 98.9% | COLO 205 colon 109% | DU-145 prostate 108% | K-562 leukemia 107% | MDA-MB-231 breast 110% | RXF 393 renal 108% | SF-268 CNS 97.8% | SF-295 CNS 97.4% | SF-539 CNS 98.3% | UACC-257 melanoma 97.5% | M14 melanoma 94% | HCT-15 colon 103%

FC(F)(F)c1ccc2nc(-c3nc(-c4ccccc4)n4ccccc34)[nH]c2c1
inactive: NCI-H23 lung 78.9% | NCI-H226 lung 99.4% | NCI-H322M lung 55% | HOP-62 NSCLC 110% | NCI-H460 lung 59.4% | NCI-H522 lung 68.3% | A549/ATCC NSCLC 49.5% | 786-0 renal 40.2% | COLO 205 colon 58.9% | DU-145 prostate 68.7% | K-562 leukemia 82.7% | MDA-MB-231 breast 22.1% | RXF 393 renal 94.4% | SF-268 CNS 49.1% | SF-295 CNS 104% | SF-539 CNS 35.1% | UACC-257 melanoma 81.7% | M14 melanoma 96% | HCT-15 colon 60.4%
